About 83,000 compounds went through this panel and 20% of them were active in at least one assay; those are over-represented in the sample as a whole.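 Method: cells in 96-well plates; compound added at one concentration; 48 h incubation; percent growth measured; values under 10 scored active.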 A number with no mark means an inactive call. Activity calls are given as the source filed them.
Key:
Test in all cases: NCI-60 one-dose screen, 48 h (100 = growth as untreated, 0 = no growth, -100 = all killed)
Conditions in all cases: 10 µM unless noted
HCT-15 colon = system: HCT-15 colon
HT29 colon = system: HT29 colon
SNB-75 CNS = system: SNB-75 CNS
SNB-19 CNS = system: SNB-19 CNS
PC-3 prostate = system: PC-3 prostate
SK-MEL-5 melanoma = system: SK-MEL-5 melanoma
UACC-62 melanoma = system: UACC-62 melanoma
LOX IMVI melanoma = system: LOX IMVI melanoma
SK-MEL-28 melanoma = system: SK-MEL-28 melanoma
U251 CNS = system: U251 CNS

| Structure (SMILES) | growth (HCT-15 colon) | growth (HT29 colon) | growth (SNB-75 CNS) | growth (SNB-19 CNS) | growth (PC-3 prostate) | growth (SK-MEL-5 melanoma) | growth (UACC-62 melanoma) | growth (LOX IMVI melanoma) | growth (SK-MEL-28 melanoma) | growth (U251 CNS) |
| --- | --- | --- | --- | --- | --- | --- | --- | --- | --- | --- |
| COc1cc(C(=O)Nc2cc(O)c(C/C=C(\C)CCC=C(C)C)c(O)c2)cc2c1O[C@]1(C)CC[C@@H](O)C(C)(C)[C@H]1C2 | 1.55% (active) | -25.5% (active) | 20.2% | 32.2% | 18.1% | -39.6% (active) | 0.641% (active) | -33.8% (active) | 25.8% | – |
| C=CCn1c(SCC(=O)Nc2ccc(C(=O)/C=C/c3cc(OC)c(OC)c(OC)c3)cc2)nnc1-c1ccc(Cl)cc1 | -1.47% (active) | -43.1% (active) | 20.1% | 35.2% | – | 9.64% (active) | 22.1% | -22.4% (active) | 59% | -3.31% (active) |
| Nc1ccc(C2=NN(C(=O)c3cc(-c4ccc(Cl)cc4)nc4ccccc34)C(c3ccc(Cl)cc3)C2)cc1 (centres undefined) | 26.3% | 11.5% | 67.5% | 30.5% | – | 28.3% | 38% | 48.3% | 65% | 31.5% |
| C#CCN(CCCOc1ccc(Cl)cc1Cl)CCCSC(=O)CCCCCN1/C(=C\C=C2/CCCC(/C=C/C3=[N+](CCCCCC(=O)[O-])c4ccccc4C3(C)C)=C2Cl)C(C)(C)c2ccccc21 | 87.2% | -26.7% (active) | 42.4% | 14.7% | 20.9% | -25.7% (active) | -25.8% (active) | -29.8% (active) | -9.83% (active) | – |
| CN1CCN(S(=O)(=O)O[C@@H]2C(=O)N(c3cc4c5ccccc5ccc4c4ccccc34)[C@H]2c2ccc(F)cn2)CC1 | 84.8% | 82% | 74.6% | 85% | – | 88.7% | 86.5% | 84.5% | 113% | 78.6% |
| CCCCCOC(=O)c1ccccc1O | 97.4% | 96.5% | 83.1% | 106% | – | 103% | 97.9% | 104% | 110% | 101% |
| CC1CCN(CCCCCOc2ccc3oc4ccccc4c(=O)c3c2)CC1 | 35.7% | 10.8% | 84.7% | 87.5% | – | -12.2% (active) | 14.3% | 53.3% | 87.7% | 67.5% |
| COc1cc2c(cc1OCCCOc1cc3c(cc1OC)C(=O)N1CC(F)(F)C[C@H]1C=N3)N=C[C@@H]1CC(F)(F)CN1C2=O | 94.4% | 11.8% | -8.01% (active) | 24.3% | – | -77.3% (active) | -71.2% (active) | 16% | -1.8% (active) | 18% |
| S=C(Nc1ccc(Cl)cc1)c1ccccn1 | 98.1% | 94.1% | 79.7% | 92.2% | – | 94.1% | 82.5% | 88.4% | 107% | 88.6% |
| C#C[C@@]1(O)[C@@H](CO)O[C@@H](n2cc(Cl)c3c(N)ccnc32)[C@@H]1O | 50.8% | 38.7% | 140% | 89.9% | – | 70.8% | 105% | 42% | 100% | 16% |
| CC1CCN(CCCCCOc2ccc3oc4cc(Cl)ccc4c(=O)c3c2)CC1 | -16.9% (active) | 5.89% (active) | 74.7% | 80.9% | – | -72.2% (active) | -51% (active) | -25.6% (active) | 57.5% | 54.3% |
| COc1cccc(C(=O)OCCn2nc3c4c(cccc42)C(=O)c2ccccc2-3)c1O | 28% | 79.3% | 22.8% | 38.3% | – | 36.4% | 31.3% | 37.6% | 72.5% | 33.9% |
| COc1ccc(C(=O)c2cc(F)c(F)c(OC)c2F)cc1OC(=O)CCl | 26.4% | 94.8% | 42.9% | 39.1% | – | 29% | – | 34.7% | 57.9% | 31.3% |
| COc1ccc(C(=O)c2cc(OC)c(OC)c(OC)c2)cc1OC(=O)CCl | 17% | 21.6% | 60.8% | 31.3% | – | – | 45.2% | 19% | 60.8% | -16.9% (active) |
| CCCCCCCCCCCCCC1=NCC[N+]1(CCO)Cc1ccccc1 (centres undefined) | -89.4% (active) | -89.3% (active) | 66% | -82.1% (active) | – | -73.6% (active) | -87.4% (active) | -92% (active) | -90.7% (active) | -88.7% (active) |
| Cc1ccc(C(=O)O)o1 | 112% | 92.4% | 90.7% | 112% | – | 102% | 107% | 100% | 108% | 98.3% |
| CCc1ccc(OCc2ccccc2C(=O)Nc2ccc3nc(C)cc(N)c3c2)cc1 | -75.4% (active) | -87.4% (active) | -95.1% (active) | -80.6% (active) | – | -90.5% (active) | -92.6% (active) | -83.9% (active) | -93.9% (active) | -90.9% (active) |
| COC(=O)/C=C1\SC(=Nc2cccc(OC)c2)N(CCc2c[nH]c3ccccc23)C1=O | 39.9% | 12.2% | 85% | 72.9% | – | 77.2% | 44.1% | 49.3% | 89.6% | 53.9% |
| C/C(=N\NC(=O)c1ccncc1)c1ccc(N)cc1 | 103% | 97.2% | 88.8% | 94.6% | – | 98.8% | 93.6% | 98% | 106% | 97.7% |
| COc1cc(NCC(=O)Nc2cc(Nc3ccc(C)cc3)ncn2)c(Cl)c(OC)c1Cl | 89.9% | 95.3% | 78.4% | 95.9% | – | 91.6% | 75.3% | 84.5% | 107% | 87.2% |
| O=C(CCc1nnco1)c1nc2ccc([N+](=O)[O-])cc2[nH]1 | 105% | 103% | 104% | 108% | – | 109% | 96.7% | 93.2% | 111% | 107% |
| O=c1[nH]nc(-c2ccc(Br)cc2)c2sc(NC(=S)Nc3ccc(Cl)cc3)nc12 | 103% | 94.1% | 95.7% | 103% | – | 99% | 89.5% | 84.7% | 109% | 108% |
| COc1cc2c(Nc3ccc(NC(=O)Nc4ccc(Cl)c(C(F)(F)F)c4)c(Cl)c3)ncnc2cc1OCCCN1CCN(C)CC1 | 86.7% | 1.14% (active) | 31.3% | -79% (active) | – | -44.6% (active) | – | -88.3% (active) | 36.1% | -89.5% (active) |
| COc1ccc(NC(=O)Nc2ccc(Nc3nc(C)cc(Nc4ccc(C)cc4)n3)cc2)cc1 | -78.9% (active) | -84.8% (active) | -92.8% (active) | -69.2% (active) | – | -72.7% (active) | -83% (active) | -85.3% (active) | -76.8% (active) | -83.9% (active) |
| Cc1nnc(/N=C2\NC(=O)/C(=C/c3ccsc3)S2)s1 | 88% | 90.6% | 74.3% | 100% | – | 98.4% | – | 87.7% | 101% | 94.6% |
| CCCn1c(N)c(C(N)=O)sc1=S | 90.6% | 106% | 82.9% | 97.2% | – | – | 97.9% | 93.7% | 105% | 97.4% |
| COc1ccc(-n2nc(C(=O)NCC(=O)O)nc2-c2ccccc2)cc1 | 113% | 98.7% | 103% | 100% | – | 100% | 102% | 94.1% | 108% | 107% |
| Nc1c(C(=O)Nc2ccccn2)sc2nc3c(cc12)CCCCC3 | 24% | 7.16% (active) | 12.3% | 33.4% | – | – | 40.8% | 48.6% | 73.7% | 23.2% |
| CCOC(=O)c1sc(/N=C2\NC(=O)/C(=C/c3ccc(N4CCN(C)CC4)cc3)S2)nc1C | 95.9% | 86.9% | 101% | 104% | – | 98% | 113% | 65.7% | 113% | 106% |
| N#CC1C(c2ccc(Cl)cc2)=Nc2c(c(-c3ccccc3)nn2-c2ccccc2)C12C(=O)Nc1ccc(Cl)cc12 (centres undefined) | 20.5% | 22.5% | 45.8% | 24.1% | – | 46.5% | 48.2% | 43.9% | 52% | 18.6% |

Reference: PubChem BioAssay (NCI)
